Among the data in PubChem BioAssay AID623911 (Vanderbilt High Throughput Screening Facility, 2012) are manual score values, retold here.

SMILES strings stand for the structures. The whole screen tested about 2,100 compounds, of which about 770 (37%) were called active.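 Rule for the calls: active = by-eye trace score of 1 for enhancers or -1 for inhibitors, so actives lie on both sides (some results past the limit were not filed as active); inactive = score 0, or 3 fluorescent, or 4 baseline rise.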 The list shows a part of the results.

In the assay the target is G protein-activated inward rectifier potassium channel 2 (Homo sapiens) + G protein-activated inward rectifier potassium channel 1 (Homo sapiens) (UniProt P48051+P48549). The experiment in a line: GIRK1/2 thallium flux modulators, retest, confirmation, cell-based, HEK293 rmGlu8/hGIRK1/2, FluoZin-2 (AID 623911). As to conditions: HEK293 rmGlu8/hGIRK1/2, thallium flux FluoZin-2; actives lie on both sides; glutamate co-added at its EC20 level.
Sequence of G protein-activated inward rectifier potassium channel 2 (Homo sapiens) + G protein-activated inward rectifier potassium channel 1 (Homo sapiens) (P48051 whole entry, looked up): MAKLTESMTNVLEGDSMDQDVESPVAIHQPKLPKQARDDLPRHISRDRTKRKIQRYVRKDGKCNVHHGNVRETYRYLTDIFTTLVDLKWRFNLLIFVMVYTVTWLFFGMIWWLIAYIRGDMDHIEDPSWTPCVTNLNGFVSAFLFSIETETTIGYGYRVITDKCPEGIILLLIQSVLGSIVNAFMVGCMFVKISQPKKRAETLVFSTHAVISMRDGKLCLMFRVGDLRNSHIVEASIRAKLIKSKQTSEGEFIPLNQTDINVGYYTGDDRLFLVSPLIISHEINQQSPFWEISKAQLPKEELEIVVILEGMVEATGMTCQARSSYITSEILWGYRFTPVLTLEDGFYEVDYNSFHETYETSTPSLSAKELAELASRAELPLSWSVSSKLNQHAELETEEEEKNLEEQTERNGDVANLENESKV
Sequence of G protein-activated inward rectifier potassium channel 2 (Homo sapiens) + G protein-activated inward rectifier potassium channel 1 (Homo sapiens) (P48549 whole entry, looked up): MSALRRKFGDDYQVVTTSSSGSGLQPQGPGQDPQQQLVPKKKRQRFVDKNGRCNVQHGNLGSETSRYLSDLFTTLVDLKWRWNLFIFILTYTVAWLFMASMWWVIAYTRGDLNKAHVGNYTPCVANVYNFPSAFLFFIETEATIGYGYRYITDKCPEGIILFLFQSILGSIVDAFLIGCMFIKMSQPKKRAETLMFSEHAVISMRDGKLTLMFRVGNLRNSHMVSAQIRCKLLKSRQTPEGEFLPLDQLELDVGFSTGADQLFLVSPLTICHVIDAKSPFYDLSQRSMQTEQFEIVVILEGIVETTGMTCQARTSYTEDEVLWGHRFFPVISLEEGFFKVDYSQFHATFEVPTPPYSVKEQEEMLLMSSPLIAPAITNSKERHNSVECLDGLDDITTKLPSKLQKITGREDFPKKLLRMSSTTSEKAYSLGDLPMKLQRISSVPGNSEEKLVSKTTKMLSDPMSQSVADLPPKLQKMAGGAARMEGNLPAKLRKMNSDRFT
Take `Cc1cnc(NC(=O)CSc2nc3ccccc3c(=O)[nH]2)s1`: the manual score was 0 (inactive).
For the molecule `CCOc1ccc(-c2nc(-c3ccc(OC)cc3)no2)cc1OCC`, the manual score was 0 (inactive).
Turning to `COc1cccc(NC(=O)Cn2cc3c(n2)CCCCC3)c1`, the manual score was 1 (active).
Next, `Cn1c(SCC(=O)c2cc3ccccc3o2)nnc1-c1ccccc1`: 0 (inactive); `COc1ccc(C(OC(=O)c2cccs2)C(=O)NCC2CCCO2)cc1` (stereo not drawn): 0 (inactive).
For `COc1ccc(-c2nnc(NC(=O)c3ccc(S(=O)(=O)N4CCCc5ccccc54)cc3)o2)cc1`, the manual score was 0 (inactive).
As for `CC1(C)Cc2c(sc3[nH]c(=S)n(Cc4ccco4)c(=O)c23)CO1`, the manual score is 1 (active).
As for `N#CCCn1nc(-c2ccc(Cl)cc2)cc1Nc1ccccc1NC(=O)C(F)(F)F`, the manual score was 1 (active).
For `COC(=O)c1ccccc1NC(=S)NC(NC(=O)c1ccco1)C(Cl)(Cl)Cl` (stereo not drawn) the value was 0 (inactive).
For `NC(=O)COc1ccc(C2c3c(oc4ccccc4c3=O)C(=O)N2CC2CCCO2)cc1` (stereo not drawn) the value was 0 (inactive); for `Cc1ccc(C2c3c(oc4ccc(Cl)cc4c3=O)C(=O)N2CCCN2CCOCC2)o1` (stereo not drawn), 0.5 (inactive).
For `CN1CC=C2C(C#N)=C(N)C(C#N)(C#N)[C@H](c3cccc(Cl)c3)C2C1` (stereo partly drawn) the value was 3 (inactive); for `CCOC(=O)C1CCCN(C(=O)c2cc(-c3ccccc3)on2)C1` (stereo not drawn), 0 (inactive).
For `Cc1ccsc1/C=N/NC(=O)c1sccc1C`, the manual score is 0 (inactive).
For `COc1ccc(/C=C/C(=O)N2CCN(S(=O)(=O)/C=C/c3ccccc3)CC2)cc1OC` the value was 0 (inactive).
Next, `CC(C)CN1C(=O)/C(=C/c2cccs2)NC1=S`: 1 (active).
For `CCc1ccc(C2=NN(c3ccc(S(N)(=O)=O)cc3)C(c3ccc(F)cc3)C2)cc1` (stereo not drawn) the value was 0 (inactive); for `Cc1cc(-c2n[nH]c(=S)n2/N=C/c2ccc(Br)s2)n[nH]1`, 0 (inactive); for `CC(=O)c1c(C)[nH]c(C(=O)CSc2ncnc3sc(-c4ccccc4)cc23)c1C`, 1 (active).
Take `Cc1ccc2c(Cl)cc(Cl)c(OCC(=O)NCc3ccco3)c2n1`: the manual score was 1 (active).
Next, `CCNC(=S)Nc1nc2c(cc1C(=O)OCC)CCCC2`: 1 (active); `Cc1cc([N+](=O)[O-])ccc1NC(=S)NC(=O)Cc1ccccc1`: 0 (inactive).
Regarding `CCC(C(=O)OCC(=O)Nc1ccc(Cl)c(S(=O)(=O)N(C)C)c1)c1ccccc1` (stereo not drawn), the manual score is 1 (active).
Next, `O=c1c2c(nc3c(-c4cccc(Br)c4)c[nH]n13)CCCC2`: 0 (inactive); `CCCn1c(SC(C(=O)Nc2cc(C)ccc2OC)c2ccccc2)nc2ccccc2c1=O` (stereo not drawn): 0 (inactive); `Cc1cccc(NC(=S)NC(=O)c2ccco2)n1`: 1 (active).
Regarding `CC(C)CC(=O)CN1C(=O)C2(OCCO2)c2ccccc21`, the manual score was 0 (inactive).
Next, `CCOC(=O)/C(C#N)=C/C1=C(N2CCCC2)CC(C)(C)OC1`: 0 (inactive); `CC(/C=N/n1c(-c2ccco2)n[nH]c1=S)=C\c1ccccc1`: 0 (inactive); `CCCCn1c(=S)[nH]c2c(oc3ccc(Cl)cc32)c1=O`: 1 (active).
Consider `Clc1ccccc1-c1nn2c(COc3ccccc3)nnc2s1`, for which the manual score is 0 (inactive).
For `CC1(C)CC(=O)c2c(noc2-c2ccccc2)C1` the value was 0 (inactive); for `Cc1cc(C=C2C(=O)c3ccccc3C2=O)c(C)n1-c1ccccc1`, 0.5 (inactive); for `CCC1CCCCN1C(=O)CSc1nnc(-c2ccco2)o1` (stereo not drawn), 0 (inactive).
In the case of `CCOc1[nH]n(-c2ccc(Cl)cc2)c(=O)c1C=Nc1ccc(Cl)cc1`, the manual score is 0 (inactive).
Regarding `CC(C)(C)c1nnc(N/N=C/c2ccccc2)n(N)c1=O`, the manual score was 0 (inactive).
Take `CCOC(=O)N1CCN(C(=O)CSc2nc3c(c(=O)n2-c2ccccc2OC)SCC3)CC1`: the manual score was 0 (inactive).
Next, `CC1(C)Cc2ccccc2-c2nnc(SCC(=O)N3CCN(c4ccccc4)CC3)n21`: 0 (inactive).
For `O=C(Nc1nncs1)c1ccccc1NS(=O)(=O)c1cccs1` the value was 0 (inactive); for `COc1ccccc1C(=O)NNC(=S)NC(=O)c1ccco1`, 1 (active); for `CC/C(=N\NC(=S)Nc1cc(C)ccc1C)c1ccc(OC(F)F)cc1`, 0 (inactive).
Next, `Cc1ccc(-c2cc(-c3ccccc3)[nH]c(=S)c2C#N)cc1`: 1 (active).
On to `CC(O)c1nc2ccccc2n1C1CCCCC1` (stereo not drawn), for which the manual score was 0 (inactive).
Turning to `Cc1ccc(NC(=O)CN2c3cccc4cccc(c34)S2(=O)=O)cc1S(=O)(=O)N1CCOCC1`, the manual score is 1 (active).
Next, `O=C(COc1ccccc1F)NC1CCN(Cc2ccccc2)CC1`: 0 (inactive); `CN(C)c1nc2ccccc2c(N)c1-c1ccccc1`: -1 (active).
Next, `Cn1c(C(=O)OC(C(=O)NC2CCCCC2)c2ccncc2)cc2sccc21` (stereo not drawn): 0 (inactive); `Cc1ccc(OCC(O)Cn2c(=N)n(Cc3ccccc3)c3ccccc32)cc1` (stereo not drawn): -1 (active).
As for `CCCSc1nnc(Nc2ccccc2C)s1`, the manual score was 1 (active).
For `O=C(CSc1nc2ccc(Cl)cc2[nH]1)Nc1ccc2c(c1)CCC2` the value was 0 (inactive); for `CCc1cc(-c2n[nH]c(C)c2-c2nc3ccccc3n2C)c(O)c(CN2CCN(C)CC2)c1O`, -1 (active); for `Cn1cc(CCC(=O)NCc2ccc3c(c2)OCO3)c2ccccc21`, 0 (inactive).
With `CCOC(=O)C1(C(C)(C)CC)CC(CSc2nc3ccccc3[nH]2)OC1=O` (stereo not drawn), the manual score is -1 (active).
Consider `COc1ccc(NC(=O)Nc2cc(C)ccc2OC)cc1`, for which the manual score was 1 (active).
For `CCn1c(SCC(N)=O)nc2c(c1=O)C1(CCCC1)Cc1ccccc1-2` the value was 0 (inactive); for `Cc1cc(NC(=O)CSc2nc3ccccc3c(=O)n2Cc2ccccc2)no1`, 0 (inactive); for `Fc1ccc2nc(Nc3nc4c(F)cccc4s3)sc2c1`, 1 (active).
Next, `O=C(COc1ccccc1)NC(=S)Nc1ccc2c3c(cccc13)CC2`: 0.5 (inactive).
Next, `O=C(CSc1nc2ccccc2[nH]1)NC1CCCc2ccccc21` (stereo not drawn): 0 (inactive).
In the case of `O=c1c2c(nc3c(-c4ccccc4)c[nH]n13)CCCC2`, the manual score was 0 (inactive).
Take `C=CCNC(=S)Nc1sc2c(c1C(=O)OCC)CC(C(C)C)OC2` (stereo not drawn): the manual score is 1 (active).
For `CCOC(=O)c1c(NC(=S)NC)sc2c1CC(C)(C)SC2` the value was 1 (active).
Next, `COCc1nnc(NC(=O)C(C)C)s1`: 0 (inactive); `CC(/C=N/n1c(COc2ccccc2)n[nH]c1=S)=C\c1ccccc1`: 0 (inactive); `O=C(NNc1ncc(C(F)(F)F)cc1Cl)c1c(Cl)cccc1Cl`: 0 (inactive).
Next, `O=C(NCCCN1CCN(c2cccc(Cl)c2)CC1)c1cccc(N2CCCC2=O)c1`: 0 (inactive); `CCCCCCCCCn1c2c(c(=N)c3c1CCC3)CCC2`: -1 (active); `Brc1ccccc1-c1nnc2sc(-c3ccc4c(c3)OCCO4)nn12`: -1 (active).
